Assay results as given in PubChem BioAssay AID1851 (National Center for Advancing Translational Sciences (NCATS), 2009).
Where “and” joins values, the source holds several entries; their conditions need not be identical. Identical values can stand only once. Screen size: about 16,000 compounds; about 4,000 (25%) were called active. Another 26% or so got no clear call; they are omitted. The call rests on the fitted dose curve; in most records, active means well fitted curve in the direction sought with a large enough effect; inconclusive means small, poorly fitted or top-dose-only effect, or effect the other way; inactive means no such curve, though single readings can be large or run the other way. Only a sample is shown.

Biological target: Cytochrome P450 2C9 (Homo sapiens) (UniProt P11712)
Sequence (P11712 whole entry, looked up): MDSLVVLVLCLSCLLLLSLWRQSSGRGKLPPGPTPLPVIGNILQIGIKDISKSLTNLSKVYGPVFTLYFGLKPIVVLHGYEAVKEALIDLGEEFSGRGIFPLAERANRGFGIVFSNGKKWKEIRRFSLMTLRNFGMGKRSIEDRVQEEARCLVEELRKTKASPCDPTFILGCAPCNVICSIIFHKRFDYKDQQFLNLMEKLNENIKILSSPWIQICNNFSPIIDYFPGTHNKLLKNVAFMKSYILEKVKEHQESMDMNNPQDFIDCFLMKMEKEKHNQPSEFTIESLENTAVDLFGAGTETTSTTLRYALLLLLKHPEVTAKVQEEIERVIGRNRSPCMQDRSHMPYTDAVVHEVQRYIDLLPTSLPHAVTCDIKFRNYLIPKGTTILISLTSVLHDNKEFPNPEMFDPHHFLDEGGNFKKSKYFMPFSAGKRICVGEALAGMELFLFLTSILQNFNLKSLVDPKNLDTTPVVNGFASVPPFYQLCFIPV
Experiment: Cytochrome panel assay with activity outcomes
Conditions: recombinant CYP, pro-luciferin dealkylation, luminescence, p450-cyp2c9; series mostly up to 57.1 µM; activity, negative = inhibition: at the top concentration
On the % scale 0 is the no-effect control and ±100 the full control effect.

Compound	AC50	activity, negative = inhibition
CC(=O)c1cccc(NC=C2C(=O)OC3(CCCCC3)OC2=O)c1		-14% (inactive)
Cc1ccc(-c2nnc(-c3ccc(NC(=O)c4cccs4)cc3)o2)cc1	5.01 µM (active)	
COC(=O)C(Cc1c[nH]c2ccccc12)NC(=O)C(C)C (stereo not given)		-33.5% (inactive)
OCCCNc1ncnc2[nH]ncc12		-4.6% [at 11.4 µM] (inactive)
CCn1c2ccccc2c2nnc(NCCCO)nc21		5.48% [at 11.4 µM] (inactive)
O=C(CN1CCCCC1)Nc1cccc([N+](=O)[O-])c1		-20.2% (inactive)
CCCCn1c(SCC(=O)N2CCCC2)nc2c1c(=O)n(C)c(=O)n2C		-14.8% (inactive)
O=C(Nn1cnc2ccccc2c1=O)c1ccc(F)cc1Cl		13.4% (inactive)
COc1ccccc1OCCOc1ccc(/C=C2/C(=N)N3OC(C)=CC3=NC2=O)cc1OC		-12.8% (inactive)
O=C(O)Cn1ccnc1[N+](=O)[O-]		9.22% [at 11.4 µM] (inactive)
CCOC(=O)N1CCN(C(=O)c2ccc3nc(SCc4ccc(F)cc4)n(C)c3c2)CC1	1.58 µM (active)	
CCCN1C(=O)C(Cc2nc3ccccc3c(=O)n2C)c2ccccc21 (stereo not given)	12.6 µM (active)	
CC(C)(C)C(=O)NC(Nc1cccc2cccnc12)C(Cl)(Cl)Cl (stereo not given)	1.26 µM (active)	
COc1cc(/C=C2/C(=N)N3OC(C)=CC3=NC2=O)ccc1OCCOc1ccc(C)cc1		-13.9% (inactive)
CC(C)=NOC[C@@H](O)COCc1ccco1		0.0785% [at 11.4 µM] (inactive)
CCOC(=O)N1CCN(C(=O)CSCc2ccc(Cl)cc2)CC1		-29.6% (inactive)
C/C(=N/NS(=O)(=O)c1ccc(C)cc1)c1cccc(NC(=O)c2cccc(Cl)c2)c1	3.98 µM (active)	
CC(C)(C)c1ccc(C(=O)Nc2ccc(NC(=O)c3ccco3)cc2)cc1	8.91 µM (active)	
CC(C)C[C@@H](N)C(=O)Nc1ccc2ccccc2c1		-7.85% [at 11.4 µM] (inactive)
Cc1ccc(C2CC2C(=O)NN)cc1 (stereo not given)	14.1 µM (active)	
Cn1c(=S)c2[nH]c(SCCN3C(=O)c4ccccc4C3=O)nc2n(C)c1=O		-3.8% [at 11.4 µM] (inactive)
CCOC(=O)c1sc(NC(C)=O)nc1-c1ccccc1	31.6 µM (active)	
CCCNC(=O)OC[C@@H]1O[C@H](CCO/N=C(\C)CCN2CCc3nc(-c4ccccc4)c(-c4ccccc4)cc3C2)C=C[C@@H]1Oc1ccc(OC)cc1	2 µM (active)	
CC(=O)N[C@H](Cc1ccc(O)cc1)C(=O)O		2.06% [at 11.4 µM] (inactive)
C/C(=N\NC(=O)c1ccncc1)c1ccc2ccccc2c1O	0.1 µM (active)	
COc1cccc([C@@H]2Oc3ccc(OC)cc3/C(=N/O[C@@H](C)CN3CCCCc4nc(C)c(C)cc43)[C@@H]2O)c1	1.58 µM (active)	
CCSc1nnc2n(N)c(=O)c3ccccc3n12		-10.6% (inactive)
COc1ccc(CNc2cc(-c3ccoc3)ncn2)c(OC)c1		3.4% [at 2.29 µM] (inactive)

Compound	AC50	activity, negative = inhibition
COC(=O)[C@@H]1CC[C@H](C)[C@@H](c2ccc(C)cc2)N1C(=O)c1ccc(/C=N\OC[C@@H]2O[C@H](c3ccccc3)C=C[C@@H]2Oc2ccc(OC)cc2)cc1		-16.2% [at 11.4 µM] (inactive)
CCCS(=O)(=O)N1CCCC(C(=O)NCCN(C)Cc2ccccc2)C1 (stereo not given)		-6.79% (inactive)
COc1ccc2c(c1)nc(SCC(=O)c1ccc(Br)s1)n2C	15.8 µM (active)	
O=C(CSc1nc2ccc([N+](=O)[O-])cc2s1)c1ccc2ccccc2c1		-5.5% [at 11.4 µM] (inactive)
COCCCNC(=O)C1CCC(=O)N1Cc1ccccc1Cl (stereo not given)	5.62 µM (active)	
O=C(O)c1ccc(Oc2nc3ccccc3s2)cc1		-27% [at 11.4 µM] (inactive)
CCCCNC(=O)NC1C(NC(=O)NCCCC)N(C)C(=O)N1C (stereo not given)		-17% (inactive)
Cc1ccccc1C(C(=O)NCc1ccccc1)N(Cc1ccco1)C(=O)c1ccccn1 (stereo not given)	10 µM (active)	
COc1ccc2c(c1)-c1ccccc1S(=O)(=O)N2C	14.1 µM (active)	
C[C@@]1(C(NC(=O)c2cccs2)c2ccc(-c3ccccc3)cc2)C[C@H]1C1CCCCC1 (stereo not given in full)		-29.1% (inactive)
Cc1noc(C)c1C(=O)N1CCC2(CCCN(Cc3nccs3)C2)CC1		4.27% (inactive)
COc1ccc(Oc2ncc3ncc(=O)n(C)c3n2)cc1		-23.5% (inactive)
CCc1ccc(N(C(=O)c2csnn2)C(C(=O)NCc2ccccc2)c2ccco2)cc1 (stereo not given)	14.1 µM (active)	
CCCc1cc(=O)[nH]c(SCc2cc(Cl)ccc2OC(F)F)n1	2.82 µM (active)	
CCNC(=S)N1CC(C)OC(C)C1 (stereo not given)		-4.79% (inactive)
Cc1cccc(NC(=O)CSc2nc3nc(C)cc(C)c3c(=O)[nH]2)c1	7.94 µM (active)	
CCc1cccc2c(-c3ccccc3)c3c(nc12)OCC3	12.6 µM (active)	
CCOC(=O)CCN1C(=O)[C@H]2[C@@H]3[C@H](O)[C@H](O)CC(=O)[C@H]3CC[C@H]2C1=O		14.8% [at 11.4 µM] (inactive) and 4.05% [at 11.4 µM] (inactive)
O=C(c1cnccn1)N1CCC2(CC1)CCN(c1ncccn1)CC2		4.53% (inactive)
Cn1cccc1C(=O)N1CCC2(CCN(C(=O)Nc3cccc(F)c3)CC2)CC1		-1.96% (inactive)
CC1CN(C(=O)c2cc3c(s2)CCC3)CC(C)O1 (stereo not given)		18.7% (inactive)
[Cu].[O-]/N=C1/C(=[OH+])Nc2ccccc21.[O-]Nc1c(O)[nH]c2ccccc12		-2.92% [at 11.4 µM] (inactive)
Cc1ccc(S(=O)(=O)Nc2nc(C)c(NC(=O)Nc3ccc(Cl)cc3Cl)s2)cc1	7.94 µM (active)	
O=C(COC(=O)COc1ccccc1)Nc1ccc(OC(F)(F)F)cc1		-22.1% (inactive)
COCCNC(=O)CCn1c(=O)oc2ccccc21		19.3% (inactive)
CN(Cc1ccco1)c1cc(-c2ccccc2C(F)(F)F)ncn1		9.45% [at 2.29 µM] (inactive)
N[C@@H](Cc1nn[nH]n1)C(=O)O		-8.85% [at 11.4 µM] (inactive)
